Consider 68 compounds from ChEMBL document CHEMBL4513216, “Probing the Open Global Health Chemical Diversity Library for Multistage-Active Starting Points for Next-Generation Antimalarials” (ACS Infect Dis, 2020).

Hit rate of the full screen: of about 68,000 compounds, about 2,700 (4%) showed an effect of 50% or more. The full list was thinned out, with strong results kept by preference.

In this assay the test system is Plasmodium berghei. The assay is described as follows: Screen against P. berghei liver stage (PbLuc), transformed with Luciferase, at 2uM. It is filed as functional, HepG2. To be noted: tested at 2 uM.
As to `CCN1C[C@H]2[C@@H](C1)N(c1ncc(F)cn1)CC[C@H]2OC`, the INHIBITION was 12.29%.

As to `Cn1nc(-c2cccs2)cc1[C@H]1CN2CC[C@H]1C[C@@H]2CN`, the INHIBITION was 34.24%.

As for `Cc1cc2c(=O)n3c(nc2s1)CCN(C(=O)c1cn(C)nc1C)CC3`, the INHIBITION was found to be 66.16%.

In the case of `Cc1cnn(CCNCC(=O)Nc2ccc(Cl)cn2)c1`, the INHIBITION is given as -1.56%.

As to `Cc1ccc(CNC(=O)CN2C=Nc3ccccc3S2(=O)=O)s1`, the INHIBITION is 3.86%.

Regarding `CC(C)C(C)(C#N)NC(=O)Cn1cc(-c2ccccc2)cn1` (stereo not drawn), the INHIBITION stood at -4.26%.

Take `Cc1sc2nc(CCN)nc(N3CCN(S(C)(=O)=O)CC3)c2c1C`: the INHIBITION came to 20.77%.

As to `O=C(C1CCN(c2cccnn2)C1)N1CCOCC1` (stereo not drawn), the INHIBITION was 42.48%.

Consider `CNC(=O)[C@H]1C[C@@H]2CN(S(=O)(=O)c3cccc(C)c3)C[C@@H]2N1C`, for which the INHIBITION amounted to 27.95%.

With `CCn1cc(NC(=O)NCC(C)N(C)C)cn1` (stereo not drawn), the INHIBITION stood at -3.58%.

Regarding `C[C@@H]1C(=O)NC[C@H]2CN(Cc3ccsc3)C[C@H]21`, the INHIBITION is recorded as -66%.

On to `Cc1cccc(CN2C[C@@H]3COC[C@]3(CNC(=O)c3ccccc3)C2)n1`, for which the INHIBITION was 59.04%.

For the compound `COc1ccccc1N1CCN(CC[C@H](O)c2ccccc2)CC1=O`, the INHIBITION came out at -23.57%.

For the compound `COc1ncccc1CNC(=O)NC(C)Cn1cccn1` (stereo not drawn), the INHIBITION stood at 31.7%.

On to `CC(C)(C)OC(=O)N1CCCN(c2nnc(C3CC3)s2)CC1`, for which the INHIBITION was 34.69%.

With `Cc1nnc(C(C)NCC2(c3ccc(F)cc3)CCCCC2)o1` (stereo not drawn), the INHIBITION is reported as -55.34%.

Take `CNC(=O)c1nn(C)cc1NC(=O)C(C)n1ncc(Cl)c1C` (stereo not drawn): the INHIBITION is -11.07%.

For the compound `Clc1ccccc1C1CN(CCc2ccncc2)CCO1` (stereo not drawn), the INHIBITION is reported as -35.92%.

Take `NC1CCc2c(ccc(=O)n2CC2CC2)C1` (stereo not drawn): the INHIBITION amounted to 24.86%.

On to `Cn1cnnc1C1CCN(C(=O)CCCOc2ccccc2)CC1`, for which the INHIBITION is on record as 23.31%.

For `O=C(CS(=O)(=O)Cc1ccc(F)cc1)NCc1ccccc1F`, the INHIBITION is -54.34%.

Turning to `O=C1CCN(C(=O)C2(c3ccc(F)cc3)CCCC2)CCN1`, the INHIBITION is given as 37.18%.

As to `CCOc1ccc(CN2C(=O)CC3(CCCC3)C2=O)nc1`, the INHIBITION was -32.8%.

Regarding `CCN(CC)S(=O)(=O)N1C[C@@H](O)[C@H](Oc2cccc(F)c2)C1`, the INHIBITION was 16.01%.

For `CC(C)[C@@H]1CN(C(=O)CCc2ccc(F)cc2)C[C@H]1C(=O)O`, the INHIBITION worked out at 18.63%.

In the case of `CN(Cc1nnc2n1CCC2)C(=O)c1ccc2c(c1)CCO2`, the INHIBITION is 29.42%.

On to `CN(CC(=O)NCc1cc2ccccc2o1)S(C)(=O)=O`, for which the INHIBITION is -3.17%.

`Cc1noc(-c2ccnc(Oc3cccc(CN4CCCC4)c3F)c2)n1`: the INHIBITION is reported as 43.15%.

For `CN1Cc2nc[nH]c2C[C@H]1C(=O)NC1CCCCC1`, the INHIBITION amounted to 60.6%.

`COc1ccc(CN2CCC3(CC2)CCN(c2cnn(C)c2)C3=O)cc1`: the INHIBITION amounted to 65.32%.

For the compound `COCc1cn(CC2CCN(Cc3cc(C)[nH]n3)CC2)nn1`, the INHIBITION was 26.3%.

On to `COCCN(Cc1ccoc1)C(=O)CSc1ccc(F)cc1`, for which the INHIBITION was 12.7%.

In the case of `CCC(CC)CNCC1(S(C)(=O)=O)CCOCC1`, the INHIBITION is listed as 59.99%.

In the case of `CCN(C(=O)CS(=O)(=O)c1cc(OC)c(OC)cc1C)C1CC1`, the INHIBITION is 35.41%.

In the case of `O=C(NC1CCCC1)O[C@H]1COCCN(c2nc3ccccc3o2)C1`, the INHIBITION came out at 52.91%.

As for `CCOc1ccc(OCCN2CCC(N3CCNC3=O)CC2)cc1`, the INHIBITION is 12.81%.

Turning to `COCCN1CC2(CCOCC2)c2cc(NC(=O)C3CC=CC3)ccc21`, the INHIBITION amounted to 26.31%.

`O=C(N[C@H]1CN(Cc2ccsc2)[C@@H]2CCCO[C@H]12)C1CC1`: the INHIBITION worked out at -1.33%.

As to `CCc1ccc(C(=O)Nc2ccc(CC3CC(=O)NC3=O)cc2)s1` (stereo not drawn), the INHIBITION is reported as -3.62%.

For the compound `CC(CNC(=O)c1c[nH]nn1)Oc1ccc(Cl)cc1` (stereo not drawn), the INHIBITION was found to be -4.64%.

Regarding `Cc1cc(N2CCC3(CCC(=O)N(CCO)C3)CC2)nc(N(C)C)n1`, the INHIBITION turned out to be 19.59%.

Consider `COCCOC1CCN(C(=O)NCc2coc3ccccc23)CC1`, for which the INHIBITION stood at 40.88%.

On to `CCc1nc2ccccc2c(=O)n1CC1(O)CCN(C(=O)C(C)C)CC1`, for which the INHIBITION came out at 59.91%.

As to `CCN(c1ccc(C(=O)N2CCC(C)CC2)cc1)S(=O)(=O)CC`, the INHIBITION was determined as 9.63%.

As to `O=C(c1cc(=O)[nH]c(=O)[nH]1)N1CCCCC1c1nc2cc(F)ccc2[nH]1` (stereo not drawn), the INHIBITION is on record as -18.49%.

For `O=C(N[C@@H]1CN(Cc2cccs2)[C@@H]2CCCO[C@@H]21)C1CC1`, the INHIBITION stood at 8.91%.

On to `Cc1nn(C)c2nc(C3CC3)c(Cl)c(C(=O)O)c12`, for which the INHIBITION is 52.23%.

As for `CCOc1ccc(S(=O)(=O)NCCCc2ccc(N(C)C)cc2)cc1F`, the INHIBITION amounted to 51.71%.

For the compound `Cc1nc2c(c(NCCc3nccs3)n1)CCN(CC1CC1)CC2`, the INHIBITION is -28.09%.

For `CC(C)c1nc(C2CCCN2C(=O)CCn2cncn2)no1` (stereo not drawn), the INHIBITION is -15.92%.

As for `COC(=O)CC1CCCCN1CC(=O)Nc1cc(F)ccc1F` (stereo not drawn), the INHIBITION came out at 30.82%.

Turning to `COCCn1cncc1CN1CCCC(C(=O)Cc2ccccc2)C1` (stereo not drawn), the INHIBITION amounted to 58.09%.

`CN(C)C(=O)CS(=O)(=O)Cc1ccn(-c2cccc(F)c2)n1`: the INHIBITION is -19.29%.

On to `CCS(=O)(=O)N1CCc2cc(C(=O)N(C)C)c(NCC3CC3)nc2CC1`, for which the INHIBITION stood at 27.08%.

Turning to `O=C(NCCNc1cnccn1)N1CCCC1`, the INHIBITION is recorded as -12.31%.

Regarding `CC(C#N)CNS(=O)(=O)c1ccc(F)c(Br)c1` (stereo not drawn), the INHIBITION is listed as -27.36%.

Take `Cc1ccc(-c2cn[nH]c2C2CCCN(c3ncccn3)C2)cc1` (stereo not drawn): the INHIBITION is listed as -16.71%.

With `Cc1cnn(CC2CN(Cc3nc(C)no3)CCO2)c1` (stereo not drawn), the INHIBITION was found to be -35.62%.

Turning to `CC(=O)N1CCC2(CC1)NC(=O)[C@H]1CN(Cc3cccnc3)C[C@H]12`, the INHIBITION came out at 56.76%.

For `Cn1cc(CN2CCc3nc4sccc4c(=O)n3CC2)cn1`, the INHIBITION is on record as 35.7%.

Consider `CCOCc1ccc(CNC(=O)N2CCC(C(N)=O)C2)cc1` (stereo not drawn), for which the INHIBITION is 47.23%.

With `O=C1CN(C(=O)C2CCCCC2)CC(O)CN1Cc1ccc(Cl)cc1` (stereo not drawn), the INHIBITION was found to be 43.15%.

For `O=C(Nc1cnc2n1CCCC2)C1CCCN1C1CCNCC1` (stereo not drawn), the INHIBITION is -26.04%.

For the compound `O=C(Nc1ccccc1-c1ccccc1)N1C[C@@H]2CNC[C@]2(C(=O)O)C1`, the INHIBITION is recorded as 14.54%.

For `O=C(NCc1cc[nH]n1)N1CCCC(N2CCCC2)C1` (stereo not drawn), the INHIBITION is on record as 51.94%.

Turning to `CC(=O)NCCNC(=O)N(C)Cc1ccc2c(c1)OCCO2`, the INHIBITION amounted to -43.47%.

Turning to `Cc1cc(C2CCCN2Cc2cccc(C(=O)Nc3nccs3)c2)no1` (stereo not drawn), the INHIBITION turned out to be 2.7%.

In the case of `COCCN1C(=O)c2ccc(C(=O)NCCc3c[nH]cn3)cc2C1=O`, the INHIBITION was 34.59%.
